The record followed here is PubChem BioAssay AID485364 (National Center for Advancing Translational Sciences (NCATS), 2010).

Screen size: about 360,000 compounds; about 11,000 (3.1%) were called active. A call without a number means that no potency is given here. Inconclusive results (about 4%) are left out. Calls come from the whole dose curve; as a rule, active = well fitted inhibition curve with a large enough effect; inconclusive = small, poorly fitted or top-dose-only effect; inactive = no such curve, though single readings can be large or run the other way. This excerpt belongs to a sample that is enriched for actives.
Potency is the fitted concentration of half-maximal effect.

For the assay, the target named is Schistosoma mansoni thioredoxin glutathione reductase (TGR) (UniProt Q962Y6). Description: qHTS Assay for the Inhibitors of Schistosoma Mansoni Peroxiredoxins. Note: nearly all actives have a fitted effect of over 60% in size. The note with it: purified TGR, DTNB reduction, TNB absorbance 405 nm; series mostly up to 114 µM. The method in brief: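 First, TGR (20 nM dispensed) and NADPH were mixed with compound. Second, a 15 min room-temperature incubation followed. Third, further NADPH and then DTNB were added to start the reaction. Finally, TNB absorbance was monitored kinetically.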
For the compound `Cn1c(=O)[nH]c(=O)c2c1nc(NCCc1ccccc1)n2Cc1ccc(F)cc1`, the Potency entry was “inactive”. To `O=C(C1CCCN(S(=O)(=O)c2cccc3nonc23)C1)N1CCN(c2ccccc2F)CC1` (stereo unspecified) belongs “inactive”; to `CCC(=O)N1CCc2cc(Br)cc(S(=O)(=O)Nc3ccc(C)cc3C)c21`, “inactive”; to `O=C(Nc1ccc2c(c1)OCO2)c1cc(-c2cccc(Cl)c2)on1`, “inactive”. As for `CCC1Oc2ccc(Cl)cc2N(CC(=O)O)C1=O` (stereo unspecified), the entry is “inactive”. As for `Cc1ccc(NC(=O)Cn2c(=O)n(-c3ccccc3)c(=O)c3c4c(sc32)CCCC4)cc1`, the entry is “inactive”; as for `CC(C)CN1CCNC(=O)C1CC(=O)N(C)CC1CCOCC1` (stereo unspecified), “inactive”. Take `O=C(OCC(=O)c1c[nH]c2ccccc12)c1cccc(O)c1`: the Potency result was “inactive”. To `CCCC(O)(CCC)C(=O)NN(C(=O)CCl)c1cccc(C)c1` belongs 25.1 µM (active); to `O=C(CSCc1ccccc1)Nc1ccccc1`, “inactive”.

With `O=[N+]([O-])c1ccc(C=Nc2ccc(Cl)cc2Cl)s1`, the Potency was 25.1 µM (active). On to `C[C@@H]1NC(=O)c2cc([N+](=O)[O-])cc(F)c2NCCC[C@@H](C(N)=O)NC(=O)[C@H](CC(N)=O)NC1=O`, for which the Potency result is “inactive”.

As for `Cc1cccc(-c2nc(CS(=O)CC(=O)NC(C)CCc3ccccc3)c(C)o2)c1` (stereo unspecified), the Potency was 15.8 µM (active). In the case of `O=C(Nc1ccc2nc(SCC(=O)N3CCCc4ccccc43)sc2c1)c1ccc(F)cc1`, the Potency result was “inactive”.

As for `COC(=O)CN(C(=S)Nc1ccc(Cl)cc1)C1CC(=O)N(c2ccc(OC)cc2)C1=O` (stereo unspecified), the Potency entry was “inactive”. To `Cc1ccc(-c2csc(-c3c[nH]c4ccccc34)n2)cc1` belongs “inactive”; to `O=C(Nc1ccccc1-c1ccccc1)c1cccs1`, “inactive”. As to `COc1cc(OC)c(OC)cc1/C=C/c1nc2cc3ccccc3cc2c(=O)n1-c1ccc(F)c(Cl)c1`, the Potency entry was “inactive”.

Turning to `Cc1nn(C)c(C)c1CN(C(=O)CCc1nnc(Cc2c[nH]c3ccccc23)o1)C(C)C`, the Potency is 35.5 µM (active). As for `COc1ccc(C2Sc3ccccc3NC3=C2C(=O)c2ccccc23)c(OC)c1OC` (stereo unspecified), the entry is “inactive”; as for `COc1ccc([N+](=O)[O-])cc1NC(=O)COC(=O)/C=C/c1ccco1`, “inactive”. As for `CCc1ccc(NC(=O)CN2C(=O)CCSc3ccc(S(=O)(=O)N4CCCC4)cc32)cc1`, the entry is “inactive”. As for `NC(=O)CC[C@@H]1NC(=O)[C@H](CO)NC(=O)c2cc([N+](=O)[O-])cc(I)c2NCC[C@@H](C(N)=O)NC1=O`, the entry is “inactive”; as for `CN(C)S(=O)(=O)c1ccc(NC(=O)N2CCOCC2)cc1`, “inactive”. `CCC1=Nc2cc(C(=O)NCCCN3CCOCC3)ccc2Sc2ccc(Br)cc21`: the Potency entry is “inactive”. To `COc1ccccc1Nc1nc(N)nc(N)c1S(=O)(=O)c1ccccc1` belongs “inactive”; to `CN(C)C(CNC(=O)c1cccc(S(=O)(=O)Nc2ccc(Br)cc2)c1)c1ccco1` (stereo unspecified), 35.5 µM (active); to `COc1ccccc1CNCc1ccc(C(=O)O)s1`, “inactive”. To `CC1CCCN(CC(O)COCc2ccccc2)C1` (stereo unspecified) belongs “inactive”.

Consider `COc1ccc(CCNC(=O)c2c3c(nc4ccccc24)C(=O)N(C2CCCCC2)C3)cc1OC`, for which the Potency result is “inactive”. To `CCOc1ccc(CCNC(=O)Cn2nc(CC)n3c(cc4sc(CC)cc43)c2=O)cc1OCC` belongs “inactive”. Consider `COc1ccc(N2CCN(Cc3nc4c(c(=O)[nH]c(=O)n4C)n3Cc3ccc(Cl)cc3)CC2)cc1`, for which the Potency result is “inactive”. To `CCN(CC)c1ccc(NS(=O)(=O)c2cc(-c3cc(C)no3)ccc2C)c(C)c1` belongs “inactive”; to `CCOc1ccccc1NC(=O)c1ccc2c(c1)CCN2S(=O)(=O)c1ccc(C)cc1`, “inactive”. To `CCc1ccccc1NC(=O)CSc1nnc(-c2ccccc2)c(-c2ccccc2)n1` belongs “inactive”; to `O=C(NCc1ccco1)c1sc2cccc(F)c2c1Cl`, 39.8 µM (active). To `Cc1cccc(NC(=O)CSc2nc(-c3ccco3)cc(C(F)(F)F)n2)c1C` belongs “inactive”; to `Cc1nc2ccccn2c(=O)c1NC(=O)c1cccs1`, “inactive”; to `Cc1cc(C)c(-c2n[nH]c3c2C(c2ccccc2F)N(CCO)C3=O)c(O)c1` (stereo unspecified), “inactive”. Regarding `O=C1CC(N2CCN(c3ccc(F)cc3)CC2)C(=O)N1c1ccccc1` (stereo unspecified), the Potency is 50.1 µM (active). As for `CCC1(C)CC(=O)c2c(ccc3oc(C(=O)Nc4ccc(C(C)=O)cc4)c(C)c23)O1` (stereo unspecified), the entry is “inactive”.

Take `Cc1ccc2c(c1)N(C(=O)Nc1ccc(Br)cc1F)CCO2`: the Potency entry is “inactive”.

In the case of `COc1ccc(-c2cc(NCc3ccc(F)cc3)n3cnnc3n2)cc1`, the Potency result was “inactive”. As for `COc1ccc(-c2noc(CCC(=O)N(C)c3ccccc3C)n2)cc1`, the entry is “inactive”; as for `CCOC(=O)CN(C)Cc1c[nH]c2ccccc12`, 35.5 µM (active). To `O=C(O)c1c(CNCc2cccc(F)c2)c2ccccc2n1Cc1ccccc1` belongs “inactive”; to `CC(=O)C1=C(C)NC(=O)NC1c1ccc2c(c1)OCO2` (stereo unspecified), “inactive”. As for `CC(C)CNC(=O)CC(c1ccccc1)c1c(O)ccc2ccccc12` (stereo unspecified), the entry is “inactive”; as for `COC(=O)CNC(c1ccccc1Cl)c1cc(Br)ccc1NC(=O)CCN1CCOCC1` (stereo unspecified), 25.1 µM (active); as for `CCOC(=O)C1CCCN(C(=O)Cn2ncc3c(C)n(Cc4ccc(F)cc4)c(C)c3c2=O)C1` (stereo unspecified), “inactive”. Consider `COCC(C)NS(=O)(=O)c1ccc(N2CCCCS2(=O)=O)cc1` (stereo unspecified), for which the Potency result was “inactive”. Regarding `COc1cc(NC(=O)c2nc3ccccc3nc2C)cc(OC)c1OC`, the Potency result is “inactive”. To `Cc1ccc(-n2ncc3c(NCCCn4ccnc4)ncnc32)cc1Cl` belongs “inactive”; to `O=C(CSc1nc(-c2cccc(F)c2)[nH]c1-c1ccccc1)Nc1ccc2c(c1)OCO2`, “inactive”. With `Cc1ccc2nc3c(cc(C(=O)NC4CCCCC4)c(=N)n3C(C)C)c(=O)n2c1`, the Potency result was “inactive”. `CCCCn1c(SCc2ncc(-c3ccccc3)o2)nc2cc(S(N)(=O)=O)ccc21`: the Potency is 20 µM (active). To `Cn1nnnc1SCCCNCc1ccc(Cl)cc1` belongs “inactive”. With `Cc1nn(-c2ccccc2)c(Cl)c1/C=C/C(=O)c1ccc(O)cc1`, the Potency entry was “inactive”. As for `COc1ccc(S(=O)(=O)NCc2cccn2Cc2cccc(C)c2)cc1Cl`, the entry is “inactive”; as for `Cc1nnc(NC(=O)CSc2nc3c([nH]c4ccccc43)c(=O)n2-c2cccc(Cl)c2)s1`, “inactive”; as for `COc1ccc(C(=O)Nc2ccc(-n3nncc3-c3ccccc3)cc2)cc1OC`, “inactive”.

On to `COc1ccc(NC(=O)CN(C)C(=O)c2cc(-c3ccc(C)o3)nc3ccccc23)cc1`, for which the Potency was 28.2 µM (active). To `COc1ccc(N2CCN(C(=O)c3c(C)oc4nc(C)nc(N5CCCC5)c34)CC2)cc1` belongs “inactive”; to `CC(=O)c1ccc(N2CCN(c3nc4c(S(=O)(=O)c5ccccc5)nnn4c4ccc(Cl)cc34)CC2)cc1`, “inactive”.

Regarding `COc1ccc(-c2cn3nc(N4CCC(C(=O)Nc5cccc(C)c5C)CC4)sc3n2)cc1`, the Potency result was “inactive”. To `Cc1ccc(C)c(OCC(=O)Nc2sc3c(c2C#N)CCCC3)c1C` belongs “inactive”. Turning to `Cc1cc(C)c(NC(=O)Cn2c(SCC(=O)NCc3ccccc3)nc3ccccc32)c(C)c1`, the Potency entry was “inactive”. To `COc1ccc(C(c2nnnn2Cc2cccs2)N2CCN(c3ccccc3)CC2)cc1OC` (stereo unspecified) belongs 44.7 µM (active); to `CSc1cccc(NC(=O)CN2C(=O)CCc3cc(S(=O)(=O)N4CCCCC4)ccc32)c1`, “inactive”. As for `COc1ccc(C2=CC(c3ccccc3Cl)n3nc(-c4ccc(Cl)cc4)nc3N2)cc1` (stereo unspecified), the entry is “inactive”; as for `CCC(C)c1ccc(O)c(/C=N/O)c1` (stereo unspecified), “inactive”; as for `CN1C(=O)CC(N2CCN(c3ccccn3)CC2)C1=O` (stereo unspecified), “inactive”. As for `COc1ccc(-n2nnnc2SCC(=O)NCc2cccs2)cc1`, the entry is “inactive”; as for `c1coc(-c2nc3nc4ccccc4n3nc2-c2ccco2)c1`, 44.7 µM (active); as for `CCc1ccc2ncc3c(-c4ccc(C)cc4)nn(CC(=O)NCc4ccccc4)c3c2c1`, “inactive”.

With `Cc1ccc(CNC(=O)CCc2c(C)nn(-c3ccc(N4CCCC4)nn3)c2C)cc1`, the Potency entry was “inactive”. As for `CCOc1ccc(NC(=O)CCC(=O)N2CC(C)Oc3ccc(C)cc32)cc1` (stereo unspecified), the entry is “inactive”.

For the compound `CCC(C)NC(=O)C1c2ccccc2C(=O)N1Cc1ccccc1` (stereo unspecified), the Potency result is “inactive”. For the compound `O=C(Nc1ccccc1)O/N=C1\CCCCC1c1ccc([N+](=O)[O-])cc1[N+](=O)[O-]` (stereo unspecified), the Potency result is “inactive”. Consider `CCc1cccc(NC(=O)c2cnc(N3CCOCC3)c3ccccc23)c1`, for which the Potency result is “inactive”. As for `Cc1onc(C(=O)Nc2ccc3c(c2)OCO3)c1[N+](=O)[O-]`, the Potency result is “inactive”. As for `Cc1ccc(/C=C(\C#N)C(=O)Nc2cccc3ncccc23)o1`, the Potency was 20 µM (active). For `CCN(C(=O)Cn1c(=O)nc(-c2ccccc2)c2cc(Cl)ccc21)c1cccc(C)c1`, the Potency entry was “inactive”. Turning to `CC(C)c1ccc(S(=O)(=O)Nc2ccc(O)c(Sc3nc4ccccc4s3)c2)cc1`, the Potency result was “inactive”.

With `CCSc1nc(O)c(C(c2cccc(OC)c2)c2c(O)nc(SCC)[nH]c2=O)c(=O)[nH]1`, the Potency is 5.01 µM (active). Consider `OC(COCc1ccco1)CN1CCN(c2ccccc2)CC1` (stereo unspecified), for which the Potency result is “inactive”. As for `COc1ccc(C(=O)Nc2nonc2-c2ccc(OC)c(OC)c2)cc1Cl`, the entry is “inactive”; as for `O=C(NC(=S)Nc1ccc(NC(=O)c2cccs2)cc1)c1ccc([N+](=O)[O-])cc1`, “inactive”. As for `O=C(NCc1ccccc1Cl)C1=Cc2cc(Br)ccc2OC1`, the entry is “inactive”. To `CCS(=O)(=O)c1cc([N+](=O)[O-])c(Sc2ccccc2N)s1` belongs 20 µM (active); to `O=[N+]([O-])c1cnc2ccc3ccccc3c2c1`, “inactive”; to `Cc1oc2ncn(CC(C)C)c(=O)c2c1C(=O)N1CCN(c2ccccc2F)CC1`, “inactive”.

Turning to `COc1ccc(Cc2nc3ccc(C(=O)NCc4ccccc4Cl)cc3o2)cc1`, the Potency entry is “inactive”. Regarding `Cc1ccccc1N1C(=O)C2ON(c3ccccc3)C(c3ccncc3)C2C1=O` (stereo unspecified), the Potency is 44.7 µM (active).

For `Cc1cccc(C)c1NC(=O)CCCSc1nnc(-c2ccco2)n1-c1ccccc1`, the Potency was 89.1 µM (active). For `Fc1ccc(-c2nc(Nc3cccc(Cl)c3)nc3c2COc2ccccc2-3)cc1`, the Potency result is “inactive”.
